# Source: PubChem BioAssay (NCATS)
# Inconclusive results are not listed. Values without a mark were called inactive. Activity calls are given as the source filed them. Calls come from the whole dose curve.
# Assay: Cytotoxicity counterscreen for inhibitors of SARS-CoV-2 cell entry (AID 1645845); note: nearly all actives have a fitted effect of over 50% in size
# Settings: cell viability (SARS-CoV-2 entry assay cells); series mostly up to 57.1 µM; activity change, negative = cytotoxicity: at the top concentration
# Method in brief: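 ATP-content luminescence (ATPLite 1step, 15 min RT) read after 48 h compound exposure of Expi293F cells stably expressing human ACE2; normalized to cells-only wells and media-only wells.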
# % is set by controls: 0 for no effect and ±100 for the full control effect; potency is the fitted concentration of half-maximal effect.
SMILES,outcome,"activity change, negative = cytotoxicity",Potency
COc1ccc(CNC(=O)c2cc(-c3cncc(Cl)c3)cnc2-c2ccccn2)nc1OC,inactive,–,–
Cc1ccc(Nc2ncc3c(n2)N(C)C(=O)N(c2cc(NC(=O)c4cccc(C(F)(F)F)c4)ccc2C)C3)cn1,–,-20.3%,–
O=C(NCc1cccc(O)c1)Nc1nc(-c2ccncc2)cs1,–,-15.4%,–
Cc1ccc(NC(=O)Nc2cc(C(F)(F)F)ccc2F)cc1Nc1ccc2c(c1)NC(=O)/C2=C\c1ccc[nH]1,–,-5.4%,–
Cc1noc(C)c1-c1ccc(-c2cc(C(N)=O)c(NC(N)=O)s2)c(O[C@H]2CCNC2)c1,–,-21.4%,–
CN1CCN(c2ccc(-c3cccc(CN4CCOCC4)c3)cc2NC(=O)c2c[nH]c(=O)cc2C(F)(F)F)CC1,inactive [at 37.9 µM],–,–
CN1C(N)=N[C@](C)(c2cc(NC(=O)c3ccc(F)cn3)ccc2F)CS1(=O)=O,inactive,–,–
C[C@@H]1CC(=O)Nc2cccc(-c3ccc4c(c3)c(-c3cnn(C)c3)nn4C)c2N1,–,2.23%,–
COc1cc(N2CCN(C)CC2)ccc1Nc1ncc2c(n1)N(C)c1ccccc1C(=O)N2,inactive,–,–
C=C1C(=O)O[C@H]2C[C@H](C)C(/C=C/C(C)=O)=CC[C@H]12,–,–,31.6 µM (active)
O=C(Nc1ccc2[nH]nc(-c3ccncc3)c2c1)[C@@H]1CCN(CC(=O)N2CCN(c3ccc(-c4ncccn4)cc3)CC2)C1,–,1.16%,–
NC[C@@](O)(c1ccc(Cl)cc1)c1ccc(-c2cn[nH]c2)cc1,–,–,28.2 µM (active)
NC(=O)c1cnc2[nH]ccc2c1NC1C2CC3C[C@H]1CC(O)(C3)C2 (stereo not given in full),–,-11%,–
COc1ccccc1C(=O)Nc1cc2c(cc1N1CCNC[C@H]1C)n(C)c(=O)n2C,inactive,–,–
C[C@H](Nc1ncnc2nc[nH]c12)c1cc2cccc(Cl)c2c(=O)n1-c1ccccc1,–,2.56%,–
O=C(Cc1ccccc1)Nc1nnc(CCSCCc2nnc(NC(=O)Cc3ccccc3)s2)s1,–,4.89%,–
CCOc1cc(C(C)(C)C)ccc1C1=N[C@@](C)(c2ccc(Cl)cc2)[C@@](C)(c2ccc(Cl)cc2)N1C(=O)N1CCN(CC(=O)N2CCOCC2)CC1,inactive [at 37.9 µM],–,–
Cc1cccc(-c2[nH]ncc2-c2ccc(F)c(-c3cnn(CCO)c3)c2)n1,–,-3.01%,–

SMILES,outcome,"activity change, negative = cytotoxicity",Potency
COc1ccc2c(c1)C(c1ccc(F)cc1)=C(CN1CCCC1)CO2,inactive,–,–
CS(=O)(=O)c1ccc([C@@H](CC2CCCC2)C(=O)Nc2nccs2)cc1,–,-17.5%,–
CO[C@H]1/C=C/O[C@@]2(C)Oc3c(C)c(O)c4c(O)c(c5c(nc6cc(C)ccn65)c4c3C2=O)NC(=O)/C(C)=C\C=C\[C@H](C)[C@H](O)[C@@H](C)[C@@H](O)[C@@H](C)[C@H](OC(C)=O)[C@@H]1C,–,-8.31%,–
CN(C)c1cc(NC(=O)CNC(C)(C)C)c(O)c2c1C[C@H]1C[C@H]3[C@H](N(C)C)C(=O)C(C(N)=O)=C(O)[C@]3(O)C(=O)C1=C2O,–,-0.326%,–
CCN1C(=O)CNc2ncc(-c3ccc(-c4ncn[nH]4)nc3C)nc21,–,–,22.4 µM (active)
CNc1nc(-c2ccc3c(N)n[nH]c3c2)cc(N2C[C@@H](C(=O)NC3CCCCC3)CC[C@H]2C)n1,–,0.975%,–
CNS(=O)(=O)c1ccc2c(c1)/C(=C/c1[nH]c3c(c1CCCN1CCN(C)CC1)CCCC3)C(=O)N2,inactive,–,–
C[C@H](NC(=O)c1c(N)nn2cccnc12)c1cc2cccc(C#Cc3cnn(C)c3)c2c(=O)n1-c1ccccc1,inactive [at 27.1 µM],–,–
Cc1cc(-n2c(=O)ccc3cnc4[nH]ccc4c32)ccc1F,inactive,–,–
COc1cc(=C2C=c3ccccc3=N2)[nH]/c1=C/c1[nH]c(C)cc1C,–,–,10 µM (active)
Cn1ncc(Cl)c1-c1cc(C(=O)N[C@H](CN)Cc2cccc(F)c2)sc1Cl,–,-1.09%,–
Cn1cc(-c2nc(N[C@@H]3CCCC[C@@H]3N)c(F)c3c2C(=O)NC3)cn1,inactive [at 5.25 µM],–,–
CN1C(=O)N(c2cc(Cl)cc(Cl)c2)C(=O)[C@]12CN(Cc1cc(C(=O)O)cs1)C[C@H]2c1ccc(C#N)cc1,–,-2.41%,–
Cc1c(NC(=O)OCC2COCCN2)cn2ncnc(Nc3ccc4c(cnn4Cc4cccc(F)c4)c3)c12 (stereo not given),–,-19.4%,–
CCCC(CCC)C(=O)Nc1ccn([C@@H]2O[C@H](CO)[C@@H](O)C2(F)F)c(=O)n1,–,-14.9%,–
CCCN(CCC)C(=O)C1=Cc2ccc(-c3ccc(C(=O)N4CCCC4)cc3)cc2N=C(N)C1,–,-11.7%,–
COC(=O)N[C@@H](C)CNc1nccc(-c2cn(C(C)C)nc2-c2cc(Cl)cc(NS(C)(=O)=O)c2F)n1,inactive,–,–
